H9c2 protect: modulators protecting cardiomyocytes from myocardial damage; protection from H2O2 cell death, % at 20 µM; AID 588492; H9c2 cardiomyocytes, H2O2 injury protection, ATPLite, 2 h; hit rate 0.63% among 360,000;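 active = compounds giving at least 50% protection of heart cells from peroxide-induced death in the single-dose screen, raw or plate-pattern-corrected value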;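 also: 0% = DMSO wells with peroxide and 100% = DMSO wells without peroxide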
UBC9 SUMO inh: inhibitors of human SUMOylation (UBC9). P63279. AID 2006. inhibition, % at 35 µM. hit rate 0.36% among 290,000. HTRF SUMOylation assay, SAE1/SAE2 + UBC9, in vitro; in the data active = inhibition above about 50%, passing the limit was not always enough
Target sequence (P63279 whole entry, looked up): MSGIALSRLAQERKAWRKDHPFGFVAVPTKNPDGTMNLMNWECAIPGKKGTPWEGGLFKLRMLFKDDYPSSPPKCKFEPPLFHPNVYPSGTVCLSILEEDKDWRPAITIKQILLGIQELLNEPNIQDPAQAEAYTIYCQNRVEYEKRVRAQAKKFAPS
NTR1 agonist: NTR1 (human) agonism. P30989. NTR1-U2OS beta-arrestin-GFP spot imaging, agonist mode. activation, % at 20 µM. hit rate 0.17% among 330,000;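 active = activation at or above 40% of the spot to cytoplasm intensity ratio, with at least 20 cells analyzed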;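 also: 0% = DMSO without peptide and 100% = 100 nM NTR1 peptide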
ALR H2O2 inh: blocks human ALR sulfhydryl oxidase activity; purified ALR, DTT oxidation, H2O2 HRP-luminol luminescence; inhibition, % (test concentration not listed); hit rate 3.8% among 290,000; AID 485317;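 active = mean replicate inhibition above about 79%, with every replicate also reaching it, limit read from the data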
Target sequence (P55789 whole entry, looked up): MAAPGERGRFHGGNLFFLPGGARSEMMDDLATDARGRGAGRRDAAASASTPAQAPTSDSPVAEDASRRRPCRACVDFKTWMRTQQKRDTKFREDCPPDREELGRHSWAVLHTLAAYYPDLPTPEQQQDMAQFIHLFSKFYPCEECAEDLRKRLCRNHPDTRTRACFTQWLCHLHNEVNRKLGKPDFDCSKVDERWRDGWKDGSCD
An asterisk follows results filed as active; . = no result given. An excerpt weighted towards active compounds, which were near 3.9% of everything screened.

SMILES	H9c2 protect	UBC9 SUMO inh	NTR1 agonist	ALR H2O2 inh
CS(=O)(=O)Nc1ccccc1C(=O)N1CCCC1	8	-5	-1	-6
Clc1ccc(Cn2ncc3c(NCc4ccccc4)ncnc32)c(Cl)c1	.	-3	3	-3
Oc1ccc(/C=N/Nc2nccnc2Cl)c(O)c1	52*	-34	3	59
COc1cc(/C=N/NC(=Nc2ccc(C)cc2)c2nc3ccccc3s2)ccc1O	-14	-5	13	68
COc1cccc(CNc2nc3ccccc3n2C(C)C)c1O	-9	-1	0	.
COc1cc(CCNc2ccc3nnc(-c4ccccc4)n3n2)cc(OC)c1OC	56*	-1	10	1
NS(=O)(=O)c1ccc(Sc2ccc3ccccc3c2)nc1	-9	-13	2	99*
COc1ccc(-c2nn3c(-c4ccccn4)nnc3s2)cc1OC	39	10	-1	66
O=C(CN1CCN(c2ccc(O)cc2)CC1)Nc1cc(S(=O)(=O)N2CCCC2)ccc1Cl	-12	0	1	90*
Nc1nnc(SCC(=O)Nc2cccc(S(N)(=O)=O)c2)s1	9	9	0	-3
O=C1COc2ccc(-c3n[nH]c(=O)c4ccccc34)cc2N1	59*	4	-1	-3
CC[N+](CC)(CC)CC(=O)Nc1ccc(SC(F)F)cc1	-3	5	-1	-11
CCc1nc(SCC(=O)Nc2ccc(N(CC)CC)cc2)n[nH]1	6	.	.	.
Cc1cc(C)n2nc(C(=O)OCC(=O)Nc3ccc4c(c3)OCCO4)nc2n1	5	.	-1	.
O=C(CN1CCOCC1)NNc1c2ccccc2nc2ccccc12	4	1	0	98*
CC(=O)OCCCCCCCCCCC[N+]1(C)CCCCC1	-7	0	0	-3
Cc1ccc(C(CC(=O)O)Nc2nc(N3CCOCC3)nc(N3CCOCC3)n2)cc1 (stereo not given)	3	-2	0	-6
CCOC(=O)c1cnc(-n2nc(C)cc2C)nc1Nc1ccccc1OC	.	6	.	.
CC(=O)Oc1ccc(-c2cccc(C(=O)O)c2)cc1	11	-3	-2	42
CN(C)c1ccc(N=Nc2ccccc2C(=O)OCC(=O)NC2CCCC2)cc1	-11	-17	5	97*
Nc1nc(SCC(=O)OCc2ccccc2)[nH]c(=O)c1NC(=O)c1ccco1	-2	4	-1	100*
C/C(CC(=O)N1CCCC1)=N\NC(=O)c1cc2ccccc2cc1O	4	-3	3	7
Cc1ccccc1-c1nc(CS(=O)CC(=O)NCCN2CCOCC2)c(C)o1 (stereo not given)	2	-9	-2	99*
COc1ccc(C(=S)Nc2ccc(N(C)C)cc2)cc1	-19	10	-2	99*
CCN(c1ccccc1)c1cc2ccccc2c(=O)[nH]1	3	61*	0	45
SMILES	H9c2 protect	UBC9 SUMO inh	NTR1 agonist	ALR H2O2 inh
CC(=O)N1CCN(c2ccc(NCc3ccc4c(c3)OCO4)cc2)CC1	6	3	12	.
O=C(O)CCc1ccc(-c2cccs2)n1CCc1ccccc1	-7	12	0	99*
CCn1c(N)c(C(=O)NCc2ccco2)sc1=S	3	27	0	.
COc1cc(/C=N/NC(=O)Cn2nnc3ccccc32)ccc1O	-1	-2	0	92*
CN(C)c1ccc(/C=C/C(=O)c2cccnc2)cc1	-10	4	0	99*
COc1ccc(CCn2c(=N)c(C(=O)NCCN3CCOCC3)cc3c(=O)n4ccccc4nc32)cc1OC	20	16	0	-4
COc1ccc(S(=O)(=O)N2CCC(C(=O)NCCOc3ccccc3F)CC2)cc1OC	-6	.	-1	.
COC(=O)C1=C(O)/C(=C\c2cc(C)n(-c3ccc(F)cc3)c2C)N=C1C	3	13	0	-10
CCOC(=O)C1CCN(C(=O)c2ccc3c(=O)n4nc(Nc5cc(C)ccc5C)sc4nc3c2)CC1	17	-2	8	-11
Cc1csc2nc(CSc3nc4ccccc4o3)c(Br)n12	-22	12	9	-6
C=CCOc1ccc(C2NC(=O)c3ccccc3O2)cc1OCC (stereo not given)	-1	18	0	-2
CN(C)c1ccc(/C=N/NS(=O)(=O)c2ccc(Br)cc2)cc1	-4	-1	-1	90*
O=C(CSc1nnc(NC(=O)c2ccccc2Cl)s1)Nc1ccc2c(c1)oc1ccccc12	.	42	51*	-3
CC(C(=O)N1CCN(C2c3ccccc3-c3ccccc32)CC1)N1C(=O)c2ccccc2C1=O (stereo not given)	8	-15	2	-3
Cc1ccc(/C=C/C2=Cc3c(sc(NC(=O)CSc4n[nH]c(N)n4)c3C#N)C(C)(C)C2)o1	.	70*	-2	-1
CCCN1C(=O)c2ccc(C(=O)Nc3ccccc3C(=O)O)cc2C1=O	-13	3	2	97*
CCN(CCCNC(=O)Cn1cc2c(n1)CCCC2)c1cccc(C)c1	-8	-16	-2	99*
CC/C(C)=N\N=C\c1c(O)n(CC)c2cc(C3=NNC(=O)CC3)ccc12	61*	16	1	64
COc1cc(C(=O)N2CCN(C(=O)c3cccc4ccccc34)CC2)cc(OC)c1OC	4	16	0	-1
O=C(N/N=C/C=C/c1ccccc1[N+](=O)[O-])c1cccs1	0	-8	0	.
CCCN1C(=O)C(O)(C2COC(C)(C)CC2=O)c2ccccc21 (stereo not given)	-3	5	-1	5
Cc1csc(NC(=O)CSc2sc3c(O)cc(=O)[nH]c3c2C#N)n1	2	17	1	99*
O=C(Nc1ccc(N2CCCCC2)cc1)c1ccc([N+](=O)[O-])o1	-12	5	37	-2
COc1ccc(CN=Cc2[nH]c3ccc(Br)c(Cl)c3c2O)cc1	-6	6	-4	-7
COc1ccc(N2CCN(CCCNC(=O)C3CCCN(S(=O)(=O)c4c(C)n[nH]c4C)C3)CC2)cc1 (stereo not given)	1	-6	1	61
SMILES	H9c2 protect	UBC9 SUMO inh	NTR1 agonist	ALR H2O2 inh
COc1ccc(/C=C/C(=O)NCC(=O)N/N=C/c2cc(Br)ccc2OCc2ccccc2)cc1	-6	24	1	18
Cc1ccc(-c2nc(-c3cccnc3)sc2CC(=O)O)cc1	0	-4	2	99*
COc1cc(/C=N/NC(=O)c2cccnc2)ccc1OCC(=O)Nc1ccccc1Cl	51*	19	3	-5
Cc1cccc(C(C)C)c1NC(=O)C(C)OC(=O)Cc1n[nH]c(=O)c2ccccc12 (stereo not given)	71*	.	4	-3
COc1ccc(/C=N/NC(=O)OC(C)(C)C)cc1OC	6	10	1	95*
CCc1ccc(-c2nc(CN3CCC(C(=O)NCc4ccco4)CC3)c(C)o2)cc1	.	-5	0	-8
O=[N+]([O-])c1ccccc1-c1cc(-c2cc(Cl)ccc2O)n[nH]1	-14	-16	.	99*
O=C(CSc1nc2ccccc2s1)Nc1nccs1	0	33	1	-9
Nc1nc(-c2cc(O)ccc2[N+](=O)[O-])cc(-c2ccccc2)c1[N+](=O)[O-]	44	98*	9	-8
Cc1ccc(NC(=O)c2nc[nH]c2C(=O)NCCCCCCNC(=O)c2[nH]cnc2C(=O)Nc2ccc(C)cc2)cc1	81*	.	7	1
N#Cc1cnc(SCCc2ccccc2)nc1N	15	-3	1	-2
O=C(O)c1cccnc1Cl	-1	-7	2	1
